Compounds with a hit are over-represented: about 9.2% of the library has one in this group of screens.
ELG1 DNA repair – qHTS screen for small molecules that inhibit ELG1-dependent DNA repair in human embryonic kidney (HEK293T) cells expressing luciferase-tagged ELG1; HEK293T ELG1-luciferase reporter, luminescence, 16 h; DNA damage induced by 5-fluorouridine; Potency, µM (titrated, usually from 46.1 µM), for inactives: top-dose activity change, negative = inhibition, actives largely listed as inhibitors; 2.3% of 330,000 active; note: % is set by controls: 0 for no effect and ±100 for the full control effect; nearly all actives have a fitted effect of over 55% in size
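Luminescence from the luciferase reporter, measured 30 min after ONE-Glo reagent at room temperature, was the read-out. Beforehand, 2,000 cells per well were exposed for 16 hr at 37 °C to 5-fluorouridine together with compound or vehicle.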
NPC1 prom act – qHTS Assay for NPC1 Promoter Activators | Huh7 NPC1 promoter luciferase reporter, 24 h | Potency, µM (series often up to 9.22 µM), without a hit: at the highest dose activation, most hits filed as activators | 2.4% of 320,000 active | AID 485313, 2010; note: % of control where 0% means no effect; nearly all actives have a fitted effect of over 60% in size
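Stably transfected Huh7 (NPC1 promoter→luciferase), 1500 cells/well in Opti-MEM + 10% FBS, 2 h settle, then compound 24 h at 37 °C. Luminescence after 10 min with Amplite reagent.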
Rab9 promoter act – qHTS Assay for Rab9 Promoter Activators. Huh7 Rab9 promoter-luciferase reporter, luminescence, 24 h. Potency, µM (doses to about 9.22 µM), for the others: at the highest dose activation, negative = inhibition, most hits filed as activators. 2.8% of 320,000 active; note: % of control where 0% means no effect; nearly all actives have a fitted effect of over 60% in size
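Measured in stably transfected Huh7 cells bearing a Rab9 promoter–luciferase construct: 24 h compound treatment at 37 °C, followed by luminescence detection.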
SMN2 splice up – qHTS Assay for Enhancers of SMN2 Splice Variant Expression | Potency, µM (highest dose often 46.1 µM), for the others: at the top dose activity change, positive = activation, usual class: activators | AID 1458, 2008 | HEK293 SMN2-luciferase splicing reporter, luminescence, 30-36 h | 2.8% of 210,000 active; note: % of control where 0% means no effect; nearly all actives have a fitted effect of over 55% in size
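qHTS luciferase splicing reporter: luminescence rises when SMN2 exon 7 is included in transfected HEK293 cells. Compound exposure lasted 30-36 h at 37C, with 4.5 mM final sodium butyrate as control, followed by a ONE-Glo read.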
FLuc counter – qHTS profiling assay for firefly luciferase inhibitor/activator using purifed enzyme and Km concentrations of substrates (counterscreen for miR-21 project); Luciferin 4-monooxygenase (Photinus pyralis), P08659; purified FLuc, Km substrates, luminescence inhibition; Potency, µM (doses to about 57.5 µM), for the others: top-dose activity change, negative = inhibition, hits mostly inhibitors; 6.9% of 360,000 active; AID 588342, 2011;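 note: plate controls were vehicle for no effect and reference inhibitor for full effect; nearly all actives have a fitted effect of over 55% in size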
Target sequence (P08659 whole entry, looked up): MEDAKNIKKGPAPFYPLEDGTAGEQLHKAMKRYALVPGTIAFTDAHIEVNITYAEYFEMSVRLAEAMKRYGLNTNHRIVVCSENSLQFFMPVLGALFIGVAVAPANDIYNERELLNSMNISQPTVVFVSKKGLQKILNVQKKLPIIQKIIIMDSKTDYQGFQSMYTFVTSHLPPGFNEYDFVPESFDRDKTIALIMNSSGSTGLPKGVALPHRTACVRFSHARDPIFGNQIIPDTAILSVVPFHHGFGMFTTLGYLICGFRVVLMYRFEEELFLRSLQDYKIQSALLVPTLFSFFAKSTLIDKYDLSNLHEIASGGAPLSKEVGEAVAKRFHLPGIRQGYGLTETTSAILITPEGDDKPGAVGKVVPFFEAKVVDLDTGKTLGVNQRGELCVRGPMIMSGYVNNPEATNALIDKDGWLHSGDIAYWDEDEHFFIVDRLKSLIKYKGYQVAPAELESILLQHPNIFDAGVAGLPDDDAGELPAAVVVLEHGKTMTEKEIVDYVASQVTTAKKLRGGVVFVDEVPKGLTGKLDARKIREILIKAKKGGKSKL
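Biochemical qHTS of compounds, final roughly 60 µM downward over six points, against 10 nM purified firefly luciferase using Km concentrations of substrates (10 uM D-luciferin, 10 uM ATP) in Tris acetate pH 7.5 buffer; luminescence output.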
ELG1 genotox – qHTS screen for small molecules that induce genotoxicity in human embryonic kidney (HEK293T) cells expressing luciferase-tagged ELG1 | 1.3% of 330,000 active | Potency, µM (highest dose often 46 µM), inactives show top-dose activity change, positive = activation, hits mostly activators | HEK293T ELG1-luciferase reporter, luminescence, 16 h; note: % of control where 0% means no effect; nearly all actives have a fitted effect of over 60% in size
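Quantitative HTS format in 1536-well plates. HEK293T ELG1-luciferase reporter cells receive test compound and are incubated 16 hr at 37 °C, 5% CO2; ONE-Glo added, 30 min room temperature, then luminescence read.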
Starred values were filed as active, the others as inactive; ? = inconclusive; / = not tested or not shown; [ ] = remark or other dose. Calls come from the whole dose curve; as a rule, active = well fitted curve in the direction sought with a large enough effect; inconclusive = small, poorly fitted or top-dose-only effect, or another doubt; inactive = no such curve, though single readings can be large; an effect the other way counts as inactive or inconclusive. Potency is the fitted concentration of half-maximal effect.

SMILES	ELG1 DNA repair	NPC1 prom act	Rab9 promoter act	SMN2 splice up	FLuc counter	ELG1 genotox
CCOc1ccc(N(CC(=O)Nc2ccc(C)cc2)S(C)(=O)=O)cc1	?	3.55µM*	0.891µM*	/	15.1µM*	?
O=C(CSc1nnc(-c2ccccc2O)o1)N1CCc2ccccc2C1	-29.2%	-2.0%	27.1%	-47.5%	-17.0%	0.1%
CN1CCc2c(sc(NC(=O)C3COc4ccccc4O3)c2C(N)=O)C1 (stereo not drawn)	?	?	?	/	-11.1%	23.1µM*
Cc1cc(C)cc(C(=O)OCC(=O)Nc2cccc(S(=O)(=O)NC3=NCCCCC3)c2)c1	?	-3.8%	-4.6%	-20.1%	-4.6%	-0.4%
Cc1cc(OCc2cc(C(=O)N3CCCCCC3)no2)cc(C)c1Cl	?	2.82µM*	2.51µM*	/	13.5µM*	?
COc1ccc(CCNC(=O)c2oc(=O)c3ccccc3c2-c2ccccc2)cc1OC	/	/	/	/	-8.1%	/
C/C(=N\NC(=O)c1ccc(O)cc1)c1ccc(N2CCOCC2)cc1	20.8%	9.2%	4.5%	/	?	3.6%
Cc1nnc(NC(=O)c2ccco2)s1	?	-1.2%	2.4%	5.6%	0.1%	7.2%
CCOC(=O)C1(Cc2ccccc2C(F)(F)F)CCN(C2CCN(C(C)=O)CC2)CC1	-1.4%	-3.3%	3.2%	/	2.5%	-2.7%
Cc1ccccc1CNC(=O)C(C)N(c1ccccc1)S(C)(=O)=O (stereo not drawn)	/	/	/	2.7%	-1.0%	/
Cc1nc2ccc(NC(=O)c3ccc(=O)[nH]c3)cc2s1	?	-0.6%	-0.6%	/	-6.2%	12.3%
CCOc1ccccc1OCC(=O)Nc1cccc(S(=O)(=O)NC2=NCCCCC2)c1	?	1.5%	-4.1%	/	-0.6%	-3.9%
COC(=O)c1sc2ccccc2c1S(=O)(=O)N1CCN(c2ccc(C(C)=O)cc2)CC1	/	/	/	/	-2.8%	/
O=C(c1ccccc1)c1ccc(Sc2ccc([N+](=O)[O-])cc2)cc1	11.6µM*	-5.6%	-13.9%	/	-1.1%	-4.0%
COc1cccc(OCc2cc(C(=O)N3CCN(c4ccccc4OC)CC3)no2)c1	?	?	?	/	15.1µM*	16.8%
COc1ccc(C)cc1S(=O)(=O)N1CCCC(C(=O)NC2CC2)C1 (stereo not drawn)	-5.1%	1.0%	-5.7%	/	2.0%	5.6%
CCOC(=O)C(=CNc1ccc2c(c1)CCN2C(C)=O)C(=O)OCC	0.0%	17.1%	27.6%	/	12µM*	-1.4%
CN(c1ccc(C(=O)Nc2cccc(O)c2)cc1)S(=O)(=O)c1ccccc1	?	29.6%	5.1%	/	4.3%	-2.4%
COC(=O)CCn1nnc(-c2ccc(C)cc2)n1	?	-2.0%	3.0%	19.3%	16.9µM*	?
Cc1cc(N2CCN(C(=O)c3ccco3)CC2)n2nc(C)c(-c3ccc(Cl)cc3)c2n1	-7.2%	-1.0%	3.5%	-33.8%	9.6%	-1.3%
Cc1ccc(N(C(=O)Cn2nnc3ccccc32)C(C(=O)NCc2ccco2)c2ccc(C)o2)cc1 (stereo not drawn)	-7.7%	0.5%	7.5%	-7.7%	-1.0%	-3.8%
O=c1cc(-c2ccccc2)[nH]n1-c1nc2ccccc2[nH]1	?	3.7%	-1.9%	3.4%	19µM*	?
Cc1ccc(C(=O)OCC(=O)N2CCc3ccccc32)cc1	?	?	?	-18.5%	6.01µM*	9.2%
O=C1N/C(=C/c2ccc(N3CCOCC3)o2)C(=O)N1c1cccc(Cl)c1	?	13.6%	?	-1.5%	21.3µM*	10.1%
CCOc1ccc(-c2cc(C(=O)NCCCN3CCOCC3)c3ccccc3n2)cc1	16.7%	14.6%	1.0%	/	8.49µM*	2.2%
